# Data as given in the supplement of paper PMC8285479.
# Counter-ions that a name gives are not always drawn. ± gives the standard deviation of the averaged measurements. Over roughly 1,900 compounds, “normalised cell viability (NPI; 0 = phenylarsine oxide control, 1 = DMSO control)” has its median near 1; the lowest 2% begin near 0.039. This is one part of a sample in which the lowest values are shown more often than they occur.
# System: NCI-H1944
# Experiment: normalised cell viability (NPI; 0 = phenylarsine oxide control, 1 = DMSO control) (fraction of DMSO control); NCI-H1944 is a non-small cell lung cancer line; higher = more viable cells (less compound toxicity)
# Conditions: 6 days
# [1] = glucocorticoid arm: hydrocortisone 2.75 uM co-treatment, compound 1 µM
# [2] = glucocorticoid arm: hydrocortisone 2.75 uM co-treatment, compound 5 µM
# [3] = glucocorticoid arm: hydrocortisone 2.75 uM pre-treated 2 days and continued, compound 1 µM
# [4] = glucocorticoid arm: hydrocortisone 2.75 uM pre-treated 2 days and continued, compound 5 µM
# [5] = glucocorticoid arm: vehicle, compound 1 µM
# [6] = glucocorticoid arm: vehicle, compound 5 µM
# 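Note: CTB read-out in 384-well plates, triplicate wells, NPI normalised per plate against 1 µM phenylarsine oxide (0) and 0.1% DMSO (1) controls.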
Structure (SMILES),normalised cell viability [1],normalised cell viability [2],normalised cell viability [3],normalised cell viability [4],normalised cell viability [5],normalised cell viability [6]
Nc1ccc(-c2ccc3ncc4ccc(=O)n(-c5cccc(C(F)(F)F)c5)c4c3c2)cn1 [Torin 2],0.175 ± 0.0021,0.171 ± 0.0032,0.267 ± 0.012,0.299 ± 0.0097,0.0254 ± 0.002,0.0207 ± 0.0023
CCC(=O)N1CCN(c2ccc(-n3c(=O)ccc4cnc5ccc(-c6cnc7ccccc7c6)cc5c43)cc2C(F)(F)F)CC1 [Torin 1],0.4 ± 0.0087,0.383 ± 0.013,0.532 ± 0.018,0.518 ± 0.022,0.223 ± 0.023,0.286 ± 0.01
"O=C(O)[C@H]1C[C@H](C(=O)O)N1 (relative stereo) [trans-Azetidine-2,4-dicarboxylic acid]",1.007 ± 0.0058,1.007 ± 0.0058,1.005 ± 0.0087,1.01,0.9843 ± 0.0025,0.9883 ± 0.0091
CC(C)(C)c1cnc(CSc2cnc(NC(=O)C3CCNCC3)s2)o1,0.0382 ± 0.0034,0.036 ± 0.0061,0.148 ± 0.013,0.133 ± 0.018,0.00695 ± 0.0037,0.00933 ± 0.00035
C=C(C)C(CC=C(C)C)CC12CC(CC=C(C)C)C(C)(C)C(CC=C(C)C)(C(=O)C(=C(O)c3ccc(O)c(O)c3)C1=O)C2=O (configuration not stated) [Garcinol],1 ± 0.012,1.01 ± 0.013,0.992 ± 0.014,0.997 ± 0.027,1.007 ± 0.0052,1.001 ± 0.01
O=[N+]([O-])c1ccc(-c2nc(-c3ccc(F)cc3)c(-c3ccncc3)[nH]2)cc1,0.976 ± 0.019,0.903 ± 0.014,0.9707 ± 0.008,0.865 ± 0.019,0.996 ± 0.004,0.962 ± 0.051
N#C/C(=C/c1ccc(O)c(O)c1)C(=O)NCc1ccccc1 [Tyrphostin AG 490],1.01 ± 0.016,1.03 ± 0.015,0.999 ± 0.028,1 ± 0.014,1.02 ± 0.01,1.02 ± 0.01
C[C@H](Cc1ccc(O)c(O)c1)[C@@H](C)Cc1ccc(O)c(O)c1,0.996 ± 0.013,1.02 ± 0.02,0.998 ± 0.013,1.04 ± 0.058,1.013 ± 0.0058,1.02 ± 0.011
CO/N=C(\C(=O)N[C@@H]1C(=O)N2C(C(=O)O)=C(CSc3nc(=O)c(O)nn3C)CS[C@H]12)c1csc(N)n1 [Ceftriaxone sodium salt],0.985 ± 0.0052,0.995 ± 0.025,0.849 ± 0.22,0.992 ± 0.0057,0.964 ± 0.0069,0.9743 ± 0.006
Oc1ccc2ccccc2c1SSc1c(O)ccc2ccccc12,1.03 ± 0.01,1.08 ± 0.021,1.017 ± 0.0058,1.01 ± 0.028,1.013 ± 0.0058,1.04 ± 0.01
CNc1nc(Nc2cnn(C3CCN(C4COC4)CC3F)c2Cl)ncc1C(F)(F)F (configuration not stated),1.02 ± 0.01,1.05 ± 0.023,1.04 ± 0.01,1.05 ± 0.01,1.007 ± 0.0058,1.007 ± 0.0058
Cc1[nH]nc2ccc(-c3cncc(OC[C@@H](N)Cc4ccccc4)c3)cc12,0.452 ± 0.007,0.0555 ± 0.0049,0.792 ± 0.022,0.129 ± 0.0089,0.1 ± 0.012,0.0136 ± 0.0021
